A selection: hits, their analogues and other compounds. The true share with any hit is near 3.4%.
GPR151 ag – activates the human receptor GPR151; Q8TDV0; PathHunter beta-arrestin GPR151 cells, luminescence; activation, % at 11.2 µM; 650,000 compounds, 1% hits; AID 1508602; in the data active means activation above about 4.9%;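 further: 0% = median of compound wells and 100% = cells with positive control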
TEAD-YAP inh – TEAD-YAP interaction inhibition. HEK-TIYL cells, TEAD-Gal4/YAP UAS-luciferase luminescence. 640,000 compounds, 1.4% hits. inhibition, % at 9.12 µM; in the data active means inhibition above about 32%;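 further: 0% = median of test compound wells and 100% = reference inhibitor wells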
MITF primary – blocks human microphthalmia-associated transcription factor. O75030. AlphaScreen MITF homodimerization, bead proximity signal. inhibition, % at 2.6 µM. 650,000 compounds, 0.91% hits. AID 1259374; in the data active means inhibition above about 50%;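 further: 0% = vehicle wells with protein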
Target sequence (O75030 whole entry, looked up): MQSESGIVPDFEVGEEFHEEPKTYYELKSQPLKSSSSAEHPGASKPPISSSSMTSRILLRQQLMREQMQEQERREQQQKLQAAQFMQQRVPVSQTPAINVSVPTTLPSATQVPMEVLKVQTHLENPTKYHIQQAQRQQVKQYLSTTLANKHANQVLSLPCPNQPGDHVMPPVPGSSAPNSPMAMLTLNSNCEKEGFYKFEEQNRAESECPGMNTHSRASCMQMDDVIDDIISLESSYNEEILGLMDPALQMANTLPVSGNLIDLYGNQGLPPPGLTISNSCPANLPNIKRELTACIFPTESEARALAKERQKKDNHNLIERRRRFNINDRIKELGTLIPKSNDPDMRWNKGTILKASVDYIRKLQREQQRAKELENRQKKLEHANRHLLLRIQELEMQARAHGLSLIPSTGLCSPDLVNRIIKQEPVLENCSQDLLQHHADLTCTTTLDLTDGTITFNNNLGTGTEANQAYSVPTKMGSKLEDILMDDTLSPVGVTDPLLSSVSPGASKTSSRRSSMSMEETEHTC
FBW7 act – activators of human E3 ligase FBW7 | AlphaScreen FBW7–phospho-cyclin E peptide binding, activator screen | normalized activity (activation), % at 26.1 µM | 650,000 compounds, 0.13% hits | AID 1259310; in the data active means normalized activity above about 1.9%;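 further: purified mutant Fbw7 with reduced substrate affinity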
MITF inh conf – confirmation of human MITF inhibitors; AlphaScreen MITF homodimerization, biotin/His-MITF beads; inhibition, % at 2.6 µM; shares compounds with MITF primary; AID 1259372; 4,700 compounds, 16% hits;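 active means inhibition above a cutoff derived from the DMSO control wells, cut at about 28% in these data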;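 further: 0% = MITF dimer wells with DMSO only; inhibitors lower the bead chemiluminescence by keeping MITF from dimerizing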
AlphaScreen DR – AlphaScreen optical interference, dose response counter-screen | shares compounds with MITF primary | AlphaScreen optical interference counterscreen, cell-free | IC50, µM | 480 compounds, 6% hits; call rule not given here
AlphaScreen intf2 – optically interferes with AlphaScreen signal; 4,700 compounds, 7.6% hits; inhibition, % at 2.6 µM; LysRS AlphaScreen counterscreen, signal interference, triplicate; shares compounds with MITF primary; AID 1259376;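 active means inhibition above a cutoff derived from the DMSO control wells, cut at about 30% in these data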
Starred values were filed as active, the others as inactive; . = no result shown.

SMILES	GPR151 ag	TEAD-YAP inh	MITF primary	FBW7 act	MITF inh conf	AlphaScreen intf2	others
O=C(Cc1ccc2c(c1)OCO2)Nc1cc(Nc2ccccc2-c2nn[nH]n2)c(Cl)cn1	0	1	15	1	.	.
COc1ccc2c(c1)C(C)CC(C)(C)N2C(=O)CNCc1ccco1 (stereo not drawn)	0	-5	57*	0	12	10
Cc1ccc(NC(=O)CN2CCC(Cn3cnc4ccccc43)CC2)cc1Cl	0	-5	70*	0	12	13
COC(=O)CN1C(=S)N(C)C(=O)/C1=C/c1ccc(SC)cc1	0	12	5	0	.	.
Cc1ccc(N2C(=O)c3ccncc3C2=O)cc1	1	2	-8	0	.	.
Cc1ccc(Cl)cc1N1CCN(C(=O)Cn2c(=O)oc3ccccc32)CC1	1	-3	5	0	.	.
Cc1cccc(NC(=O)CSc2cn(Cc3ccc(F)cc3)c3ccccc23)c1	0	5	-12	0	.	.
CCn1c(C)[n+](CC)c2ccc(Cl)cc21	1	-2	57*	0	-2	3
Cc1cc(C)nc(N2CCC(N(CCN(C)C)S(=O)(=O)c3cccs3)CC2)n1	0	14	7	0	.	.
CCC(C)c1ccccc1OCC(O)CN1CCCCC1 (stereo not drawn)	0	16	-2	0	.	.
O=C(CN1CCSCC1)N/N=C/c1cccc(C(F)(F)F)c1	-1	-2	56*	1	8	6
CCOC(=O)c1cnn(-c2ccccc2Cl)c1CNCCNC(C)=O	-1	1	83*	0	1	-3
CN(C)CCCN(CCCN(C)C)Cc1cccc2ccccc12	1	-10	55*	0	-2	-3
Cc1ccc(OCCOCCN2CCN(C)CC2)c(C(C)(C)C)c1	0	8	56*	0	6	17
COc1cccc(CN2CCN(Cc3ccc4ccccc4c3)CC2)c1OC	-1	-8	76*	0	-3	16
Cc1ccc(OCCN2CCCCC2)c([N+](=O)[O-])c1	2	-7	64*	0	19	14
COc1ccccc1CN(CCCN(C)C)CCCN(C)C	1	3	34	0	.	.
COCCNCCOc1c(Cl)cc(C)cc1Br	0	-3	64*	0	11	13
COc1cccc2c1OC1(CCN(C(=O)Cc3cc(OC)c(OC)c(OC)c3)CC1)OC2	-1	2	-2	0	.	.
Cc1nn(C)c(C)c1-c1nc(Nc2ccc(N3CCOCC3)cc2)c2ncn(Cc3ccc(C(F)(F)F)cc3)c2n1	0	16	2	0	.	.
O=C(Nc1ccc(Br)cc1C(=O)c1ccccc1)c1ccc(Nc2nc(-c3ccccc3)c3cc(Cl)ccc3n2)cc1	2	-10	14	0	.	.
Cc1ccc(OCCCN2CCNCC2)c(Br)c1	-1	-17	69*	0	8	-3
CC(Sc1nnc(-c2ccc([N+](=O)[O-])cc2)o1)C(N)=O (stereo not drawn)	0	4	69*	0	5	20
CCOc1ccc2nc(SCC(=O)NCC3CCCO3)c(C#N)cc2c1 (stereo not drawn)	-1	-2	6	0	.	.
CCCCn1c(CNC(=O)c2ccc([N+](=O)[O-])cc2)nnc1SC(C)C(=O)Nc1sc2c(c1C(=O)OCC)CCCC2 (stereo not drawn)	0	-4	-6	0	.	.
SMILES	GPR151 ag	TEAD-YAP inh	MITF primary	FBW7 act	MITF inh conf	AlphaScreen intf2	others
CCCCOc1ccc(C(=O)Nc2nc(-c3ccc(OC)c(C)c3)cs2)cc1	0	-4	64*	0	-1	13
Cc1ccccc1NC(=O)C1(N(Cc2ccccc2)C(=O)Cc2nc(N)n[nH]2)CCCCC1	-1	0	79*	-1	101*	101*
Cc1nc2c(C(=O)NCc3cccnc3)cnn2c(C)c1Cc1cccc(Cl)c1	1	0	0	0	.	.
COc1cc(-c2cnc3c(Nc4ccc5[nH]ccc5c4)nccn23)cc(OC)c1OC	-1	1	8	0	.	.
Fc1ccc(C2CCN(Cc3ccncc3)CC2)cc1	0	17	60*	0	0	13
CCOCCOC(=O)C1=C(C)N(C)C(=O)NC1c1ccc([N+](=O)[O-])cc1 (stereo not drawn)	0	6	5	0	.	.
COCCN(C)Cc1c(C(=O)N(C)CCc2ccccc2)nc2c(C)cccn12	0	3	9	0	.	.
COc1ccc(CN2CCN(Cc3ccccc3C(F)(F)F)CC2)c(OC)c1OC	-1	3	59*	0	5	16
CCC(CC)N1CCN(Cc2ccco2)CC1	-1	-5	53*	0	6	2
Cc1ccc(-c2noc(-c3ccco3)n2)cc1	-5	-7	0	0	.	.
Cc1nc(CN2CCN(S(C)(=O)=O)CC2)cs1	0	-17	-26	0	.	.
O=C(Nc1ccc2c(c1)OCO2)C1CC12CCN(C(=O)c1ccc(-n3ccnc3)cc1)CC2 (stereo not drawn)	2	4	-9	0	.	.
CCc1ccc2nc(SCC(=O)Nc3nc(C)c(C)s3)c(C#N)cc2c1	-1	-2	84*	-1	22	56*
Cc1cc(/C=C(\C#N)c2nc3ccccc3[nH]2)c(C)n1C1CC1	2	-30	-1	0	.	.
Cc1cccc(C)c1NC(=O)c1nc(S(C)(=O)=O)ncc1Cl	0	-25	-15	0	.	.
O=C(/C=C/c1ccco1)NC(=S)NNC(=O)c1ccccc1O	-1	58*	61*	-1	66*	-18	AlphaScreen DR=>6.5
O=Cc1cccc(OCCCn2cnc3ccccc32)c1	2	14	66*	0	26	10
Cc1ccc(C2(O)CC3CCC(C2)N3c2cc(C)nc(N)n2)cc1 (stereo not drawn)	-1	8	-19	0	.	.
COc1ccc(C(CC(=O)NCc2cccs2)N2Cc3ccccc3C2=O)cc1 (stereo not drawn)	-1	0	-11	0	.	.
CCC(C)c1ccccc1OCCOc1ccc(/C=C2/C(=N)N3N=C(C(F)(F)F)SC3=NC2=O)cc1OC (stereo not drawn)	-1	18	-5	0	.	.
C=CCn1c(C)cn2c3c(=O)n(CC(C)C)c(=O)n(C)c3nc12	1	6	-7	0	.	.
CN(C)CCN(C)Cc1cccc2ccccc12	1	4	60*	0	-1	1
CCC(=O)c1ccccc1OCCCCN1CCN(CC)CC1	4	8	60*	0	18	13
Cn1nnc(-c2ccc(Nc3nccc(-c4ccc5nc(C6CC6)[nH]c(=O)c5c4)n3)cc2)n1	2	4	63*	1	39*	-22	AlphaScreen DR=>6.5
CN1CC(=O)N2CCN(C(=O)c3ccccc3Cl)C[C@@H]2C1=O	0	8	54*	1	-2	-4
CCN1CCN(CC(=O)Nc2ccc(F)cc2)CC1	0	-1	83*	0	17	21
Cc1ccc(N(C)S(=O)(=O)c2c(C)noc2/C=C/N(C)C)cc1F	0	6	6	0	.	.
COc1ccc(CCNc2cc(N3CCN(S(=O)(=O)c4ccc(OC)c(OC)c4)CC3)ccc2[N+](=O)[O-])cc1OC	0	-6	2	0	.	.
CN1CCN(C(=O)C2CCCN(S(=O)(=O)N3CCCCC3)C2)CC1 (stereo not drawn)	-1	-7	65*	0	-2	0
CCOc1ccccc1NC(=O)c1cc(S(=O)(=O)N2CCc3ccccc32)cn1C	1	4	13	0	.	.
